Compounds without any hit were thinned out: in the full panel of roughly 79,000, 15% have a hit. Unmarked numbers belong to inactive results. Calls of active or inactive are those of the source. Rule as the data show it: active = growth inhibition above about 70%; inactive = the rest.

A short description of assay [1]: NCI Yeast Anticancer Drug Screen. Data for the rad50 strain (AID 155).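 Also: 0% = growth of vehicle-only cultures of the same strain.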 Conditions: S. cerevisiae rad50 strain growth inhibition, active compounds read high. The gist of the method: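 Growth of the mutant yeast was measured after compound exposure and referenced to vehicle-treated cultures.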
Assay [2] in a line: NCI Yeast Anticancer Drug Screen. Data for the mec2-1 strain (AID 157). Conditions: S. cerevisiae mec2-1 strain, active compounds read high. The gist of the method:
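Mutant yeast (mec2-1) grown with compound; growth inhibition relative to vehicle control reported.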

Assay [3] can be described thus: NCI Yeast Anticancer Drug Screen. Data for the sgs1 mgt1 strain (AID 161).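 Also: 0% = growth of cultures given vehicle only.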 Conditions: S. cerevisiae sgs1 mgt1 strain, active compounds read high. An outline of the steps: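 Yeast cells carrying a defined DNA-repair defect were exposed to test compounds. Growth inhibition was measured relative to vehicle-treated controls.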
The nature of assay [4]: NCI Yeast Anticancer Drug Screen. Data for the cln2 rad14 strain (AID 165).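 Also: 0% = growth equal to vehicle treated cultures.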 The following applies: S. cerevisiae cln2 rad14 strain, active compounds read high. An outline of the steps: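 Readout is yeast growth inhibition versus vehicle-treated controls, using a strain with cln2 and rad14 alterations exposed to compound.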
A short description of assay [5]: NCI Yeast Anticancer Drug Screen. Data for the bub3 strain (AID 167). The following applies: S. cerevisiae bub3 mutant strain, active compounds read high. The gist of the method: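 Whole-cell yeast assay. The mutant strain was incubated with compounds, and growth inhibition was determined by comparison with vehicle-treated cells.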
The nature of assay [6]: NCI Yeast Anticancer Drug Screen. Data for the mlh1 rad18 strain (AID 175). The following applies: S. cerevisiae mlh1 rad18 strain growth inhibition, active compounds read high. The gist of the method:
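Genetically defined yeast (DNA repair-deficient) exposed to compounds; growth inhibition determined relative to vehicle.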

The mark [7] stands for this setting: at 5.0 µM (retest, dose inferred, filed as 0.5).
Where [8] appears, read: at 50.0 µM (retest, dose inferred, filed as 5.0).

As for `O=C1C(=O)C(Br)(c2ccccc2)C(=O)C1c1ccccc1` (configuration not stated), the growth inhibition was -16% in assay [1] (setting [7]); 4% in assay [1] (setting [8]); 52.5% in assay [1] (at 50.0 µM); -22% in assay [2] (setting [7]); 2% in assay [2] (setting [8]); 71.4% (active) in assay [2] (at 50.0 µM). For the same compound, the growth inhibition was -19% in assay [3] (setting [7]); 8% in assay [3] (setting [8]); 13.2% in assay [3] (at 50.0 µM); -2% in assay [4] (setting [7]); 72% (active) in assay [4] (setting [8]); 93.8% (active) in assay [4] (at 50.0 µM). In addition, the growth inhibition was 85% (active) in assay [5] (setting [7]); 97% (active) in assay [5] (setting [8]); 97.7% (active) in assay [5] (at 50.0 µM); 7% in assay [6] (setting [7]); 20% in assay [6] (setting [8]); 97.7% (active) in assay [6] (at 50.0 µM).

Regarding `Nc1ccc(Cl)c2ccccc12`, the growth inhibition in assay [1] (setting [7]) is -1%; in assay [1] (setting [8]), 42%; in assay [1] (at 50.0 µM) it was 84.2% (active); in assay [2] (setting [7]), -4%; in assay [2] (setting [8]) it was 20%; in assay [2] (at 50.0 µM) it was 76.8% (active). The growth inhibition in assay [3] (setting [7]) is -5%; in assay [3] (setting [8]), 12%; in assay [3] (at 50.0 µM), 71.2% (active); in assay [4] (setting [7]), 40%; in assay [4] (setting [8]), 26%; in assay [4] (at 50.0 µM) it was 53.5%. Also, the growth inhibition was 6% in assay [5] (setting [7]); 48% in assay [5] (setting [8]); 57.9% in assay [5] (at 50.0 µM); -4% in assay [6] (setting [7]); 33% in assay [6] (setting [8]); 74.5% (active) in assay [6] (at 50.0 µM).

In the case of `O=C(CBr)N1c2ccccc2Sc2ccc3ccccc3c21`, the growth inhibition is 93% (active) in assay [1] (setting [7]); 99% (active) in assay [1] (setting [8]); 90.5% (active) in assay [1] (at 50.0 µM); 49% in assay [2] (setting [7]); 99% (active) in assay [2] (setting [8]); 90.7% (active) in assay [2] (at 50.0 µM). The growth inhibition was 81% (active) in assay [3] (setting [7]); 99% (active) in assay [3] (setting [8]); 91.7% (active) in assay [3] (at 50.0 µM); 62% in assay [4] (setting [7]); 99% (active) in assay [4] (setting [8]); 90% (active) in assay [4] (at 50.0 µM). The growth inhibition in assay [5] (setting [7]) is 74% (active); in assay [5] (setting [8]), 99% (active); in assay [5] (at 50.0 µM), 91% (active); in assay [6] (setting [7]), 88% (active); in assay [6] (setting [8]), 98% (active); in assay [6] (at 50.0 µM), 88.2% (active).

On to `Cc1ccc(NC(=O)CC2SC(=Nc3ccc(Cl)cc3)NC2=O)cc1C` (configuration not stated), for which the growth inhibition in assay [1] (setting [7]) is 79% (active); in assay [1] (setting [8]), -11%; in assay [1] (at 50.0 µM), 99.2% (active); in assay [2] (setting [7]) it was 57%; in assay [2] (setting [8]), 5%; in assay [2] (at 50.0 µM), 99.5% (active). Also, the growth inhibition in assay [3] (setting [7]) was 65%; in assay [3] (setting [8]), 0%; in assay [3] (at 50.0 µM), 99.3% (active); in assay [4] (setting [7]), 41%; in assay [4] (setting [8]), 18%; in assay [4] (at 50.0 µM) it was 98.3% (active). Moreover, the growth inhibition in assay [5] (setting [7]) was 89% (active); in assay [5] (setting [8]), 11%; in assay [5] (at 50.0 µM) it was 99.1% (active); in assay [6] (setting [7]) it was 31%; in assay [6] (setting [8]), 12%; in assay [6] (at 50.0 µM), 99.2% (active).

For the compound `COC(=O)/C(=C/C=C(c1ccccc1)c1ccccc1)N(C(C)=O)C(C)=O`, the growth inhibition in assay [1] (setting [7]) was 0%; in assay [1] (setting [8]), 13%; in assay [1] (at 50.0 µM), 99.4% (active); in assay [2] (setting [7]) it was 2%; in assay [2] (setting [8]) it was 25%; in assay [2] (at 50.0 µM) it was 99.6% (active). The growth inhibition in assay [3] (setting [7]) was 1%; in assay [3] (setting [8]), 67%; in assay [3] (at 50.0 µM), 99.6% (active); in assay [4] (setting [7]), 3%; in assay [4] (setting [8]) it was 7%; in assay [4] (at 50.0 µM), 99.4% (active). Also, the growth inhibition was -1% in assay [5] (setting [7]); 11% in assay [5] (setting [8]); 99.7% (active) in assay [5] (at 50.0 µM); -3% in assay [6] (setting [7]); 39% in assay [6] (setting [8]); 99.6% (active) in assay [6] (at 50.0 µM).

Consider `COc1ccc2c(c1)C(=O)C[C@@H]1[C@](C)(C#N)CCC[C@]21C`, for which the growth inhibition was 3% in assay [1] (setting [7]); 31% in assay [1] (setting [8]); 47.1% in assay [1] (at 50.0 µM); 3% in assay [2] (setting [7]); 2% in assay [2] (setting [8]); -4.95% in assay [2] (at 50.0 µM). In addition, the growth inhibition in assay [3] (setting [7]) is 3%; in assay [3] (setting [8]) it was 19%; in assay [3] (at 50.0 µM), 33.4%; in assay [4] (setting [7]), 5%; in assay [4] (setting [8]), 10%; in assay [4] (at 50.0 µM), -2.7%. In addition, the growth inhibition in assay [5] (setting [7]) was 5%; in assay [5] (setting [8]), 34%; in assay [5] (at 50.0 µM), 69.8%; in assay [6] (setting [7]), 7%; in assay [6] (setting [8]) it was 13%; in assay [6] (at 50.0 µM) it was 47.7%.

In the case of `OCCOc1ccc2ccccc2c1-c1c(OCCOc2ccc3ccccc3c2-c2c(OCCO)ccc3ccccc23)ccc2ccccc12`, the growth inhibition is 0% in assay [1] (setting [7]); 22% in assay [1] (setting [8]); 36.1% in assay [1] (at 50.0 µM); -3% in assay [2] (setting [7]); 13% in assay [2] (setting [8]); 21.5% in assay [2] (at 50.0 µM). Besides, the growth inhibition is 1% in assay [3] (setting [7]); 29% in assay [3] (setting [8]); 36.9% in assay [3] (at 50.0 µM); 6% in assay [4] (setting [7]); 33% in assay [4] (setting [8]); 11.7% in assay [4] (at 50.0 µM). Besides, the growth inhibition in assay [5] (setting [7]) is -2%; in assay [5] (setting [8]), 14%; in assay [5] (at 50.0 µM) it was 24.6%; in assay [6] (setting [7]), 3%; in assay [6] (setting [8]), 27%; in assay [6] (at 50.0 µM), 26.4%.

Turning to `OCC(O)C(O)C(/C=N/Nc1ccccc1)=N/Nc1ccccc1` (configuration not stated), the growth inhibition in assay [1] (setting [7]) was 11%; in assay [1] (setting [8]), 45%; in assay [1] (at 50.0 µM) it was 44%; in assay [2] (setting [7]) it was 7%; in assay [2] (setting [8]), 32%; in assay [2] (at 50.0 µM), 13.7%. In addition, the growth inhibition in assay [3] (setting [7]) is 10%; in assay [3] (setting [8]) it was 57%; in assay [3] (at 50.0 µM), 47.4%; in assay [4] (setting [7]) it was 51%; in assay [4] (setting [8]), 38%; in assay [4] (at 50.0 µM), 13.4%. Further, the growth inhibition in assay [5] (setting [7]) is 6%; in assay [5] (setting [8]), -65%; in assay [5] (at 50.0 µM), -5.35%; in assay [6] (setting [7]), 2%; in assay [6] (setting [8]), 61%; in assay [6] (at 50.0 µM), 60.4%.

With `CCN(CC)c1ccc(Cl)c2c1C(O)(C(C)C)C2(C)C` (configuration not stated), the growth inhibition is -20% in assay [1] (setting [7]); 96% (active) in assay [1] (setting [8]); 88.2% (active) in assay [1] (at 50.0 µM); 9% in assay [2] (setting [7]); 97% (active) in assay [2] (setting [8]); 92.4% (active) in assay [2] (at 50.0 µM). Further, the growth inhibition in assay [3] (setting [7]) was 1%; in assay [3] (setting [8]) it was 97% (active); in assay [3] (at 50.0 µM), 89.7% (active); in assay [4] (setting [7]) it was 24%; in assay [4] (setting [8]) it was 98% (active); in assay [4] (at 50.0 µM), 89.3% (active). Moreover, the growth inhibition in assay [5] (setting [7]) was 14%; in assay [5] (setting [8]), 98% (active); in assay [5] (at 50.0 µM) it was 89.8% (active); in assay [6] (setting [7]) it was 17%; in assay [6] (setting [8]) it was 98% (active); in assay [6] (at 50.0 µM), 87.5% (active).

These data come from PubChem BioAssay (NCI).
